From PubChem BioAssay
Only some compounds are listed: those with a hit (about 11% of all), similar ones and a draw of the others.
BAZ2B inh = qHTS Assay for Inhibitors of BAZ2B | Bromodomain adjacent to zinc finger domain protein 2B (Homo sapiens), Q9UIF8 | AlphaScreen BAZ2B-H3K14Ac peptide displacement | Potency, µM (highest dose often 114 µM), without a hit: at the top dose activity change, negative = inhibition, hits mostly inhibitors | actives 4.4% (n = 360,000) | AID 504333, 2011; further: potency means the concentration at half of the fitted maximal effect; on the % scale 0 is the no-effect control and ±100 the full control effect; nearly all actives have a fitted effect of over 60% in size
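AlphaScreen luminescence quantifies BAZ2B engagement of H3K14Ac peptide; the protein and biotinylated peptide are both at 50 nM final, buffer PBS pH 7.4 with 0.01% Tween-20, all steps at room temperature.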
JMJD2A Tudor inh = qHTS Assay for Inhibitors of JMJD2A-Tudor Domain; Lysine-specific demethylase 4A (Homo sapiens), O75164; AlphaScreen JMJD2A-Tudor / H3K4me3 peptide binding; actives 4.4% (n = 390,000); Potency, µM (titrated, usually from 114 µM), inactives show top-dose activity change, negative = inhibition, usual class: inhibitors; further: potency means the concentration at half of the fitted maximal effect; on the % scale 0 is the no-effect control and ±100 the full control effect; nearly all actives have a fitted effect of over 50% in size
G9a block = qHTS Assay for Inhibitors of Histone Lysine Methyltransferase G9a; Potency, µM (top dose mostly 102 µM), for the others: top-dose activity, negative = inhibition, most hits filed as inhibitors; G9a H3K9 monomethylation, AlphaScreen, 2 h; actives 8.8% (n = 350,000); AID 504332, 2011; Histone-lysine N-methyltransferase EHMT2 (Homo sapiens), Q96KQ7; further: potency means the concentration at half of the fitted maximal effect; on the % scale 0 is the no-effect control and ±100 the full control effect; nearly all actives have a fitted effect of over 75% in size
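Compounds were preincubated with 20 nM G9a for 15 min, after which biotinylated H3K9 peptide (500 nM) and SAM (20 uM) started a 2 h room-temperature reaction. Monomethylated product was quantified by antibody-based AlphaScreen chemiluminescence.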
L3MBTL1 inh = qHTS Assay for the Inhibitors of L3MBTL1; actives 0.66% (n = 230,000); AID 485360, 2010; AlphaScreen L3MBTL1–H3K9me1 peptide binding; Lethal(3)malignant brain tumor-like protein 1 (Homo sapiens), Q9Y468; Potency, µM (doses to about 57.1 µM), for the others: top-dose activity, negative = inhibition, hits mostly inhibitors; further: potency means the concentration at half of the fitted maximal effect; on the % scale 0 is the no-effect control and ±100 the full control effect; nearly all actives have a fitted effect of over 60% in size
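L3MBTL1 (50 nM) pre-complexed 30 min with biotinylated H3(1-15)K9me1 peptide (75 nM), then compounds added for 30 min at room temperature; AlphaScreen streptavidin donor/nickel chelate acceptor beads (10 ug/mL final) read after 30 min dark incubation.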
HP1b binding inh = HTS for Inhibitors of HP1-beta Chromodomain Interactions with Methylated Histone Tails; actives 0.56% (n = 390,000); AID 540317, 2011; Potency, µM (series often up to 114 µM), without a hit: at the top dose activity change, negative = inhibition, hits mostly inhibitors; AlphaScreen HP1-beta / biotin-H3K9me3 peptide binding; further: potency means the concentration at half of the fitted maximal effect; nearly all actives have a fitted effect of over 70% in size
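AlphaScreen: HP1-beta (50 nM) preformed 30 min with biotin-H3(1-18)K9me3 peptide (50 nM) in PBS pH 7.4, 0.01% Tween-20. Compound added for 30 min at RT, then streptavidin donor/nickel chelate acceptor beads (10 ug/mL) for 30 min.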
PI5P4Ka inh = qHTS for Inhibitors of phosphatidylinositol 5-phosphate 4-kinase (PI5P4K) | Phosphatidylinositol 5-phosphate 4-kinase type-2 alpha (Homo sapiens), P48426 | PI5P4Kalpha enzyme, ADP-Glo luminescence, 60 min; stronger effect = lower value | max response, % | actives 1.2% (n = 330,000) | AID 652105, 2013; active means max response of -50% or lower; inconclusive means between -30% and -50%; inactive means -30% or higher; further: value at the top dose of about 77 µM; on the % scale 0 is the no-effect control and ±100 the full control effect
Target sequence (P48426 whole entry, looked up): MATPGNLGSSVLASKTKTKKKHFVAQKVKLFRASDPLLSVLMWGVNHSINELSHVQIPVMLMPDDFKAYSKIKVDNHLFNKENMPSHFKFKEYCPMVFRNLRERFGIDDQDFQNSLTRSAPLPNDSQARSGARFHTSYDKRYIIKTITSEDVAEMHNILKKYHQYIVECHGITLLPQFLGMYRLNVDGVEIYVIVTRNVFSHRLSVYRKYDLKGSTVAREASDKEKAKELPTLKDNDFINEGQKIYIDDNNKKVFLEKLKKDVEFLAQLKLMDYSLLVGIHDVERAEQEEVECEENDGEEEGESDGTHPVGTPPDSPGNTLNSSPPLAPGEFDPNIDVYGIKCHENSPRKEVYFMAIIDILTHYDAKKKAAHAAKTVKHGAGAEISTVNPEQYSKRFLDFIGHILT
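Single end-point luminescence (ADP-Glo) quantified ADP from PI5P4Kalpha turnover; ATP 5 microM final, 1 h at RT, 0.1% CHAPS and 0.28 mM EGTA in HEPES pH 7.4.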
The depositor's hits bear a star; [ ] = another dose, or the depositor's remark. Unless noted, the call rests on the fitted dose curve; in most records, active means well fitted inhibition curve with a large enough effect; inconclusive means small, poorly fitted or top-dose-only effect; inactive means no such curve, though single readings can be large or run the other way.

What do the screens show for `COc1ccc(/C(=N\Nc2ccccc2C(=O)O)c2ccccc2)cc1`?
BAZ2B inh: -34%; JMJD2A Tudor inh: inconclusive; G9a block: 35µM*; HP1b binding inh: -3%; PI5P4Ka inh: -10

What do the screens show for `NC(=O)CSc1nnc(NC(=O)c2ccc(S(=O)(=O)N3CCCCC3)cc2)s1`?
BAZ2B inh: 6%; JMJD2A Tudor inh: -9%; G9a block: 6.3µM*; L3MBTL1 inh: 5%; HP1b binding inh: 51%; PI5P4Ka inh: 0

Results for Cc1ccc(C(C)C)c(OCC(=O)Nc2ccc3c(c2)nc(CN2CCCC2)n3C)c1 ?
BAZ2B inh: 11µM*; JMJD2A Tudor inh: inconclusive; G9a block: 45µM*; HP1b binding inh: 20%; PI5P4Ka inh: 3

How did CCN1CCN(C(=S)c2ccc(-c3ccccc3)cc2)CC1 do in these assays?
BAZ2B inh: -29%; JMJD2A Tudor inh: -22%; G9a block: 32µM*; L3MBTL1 inh: -16%; HP1b binding inh: -9%; PI5P4Ka inh: -1

Results for CCN1C(=O)/C(=C\c2cn(CCC#N)nc2-c2ccc(F)cc2)SC1=S ?
BAZ2B inh: 35µM*; JMJD2A Tudor inh: 22µM*; G9a block: 35µM*; L3MBTL1 inh: -3%; HP1b binding inh: inconclusive; PI5P4Ka inh: 15

How did COc1cc(OC)cc(C(=O)NCCN2CCOCC2)c1 do in these assays?
BAZ2B inh: 50µM*; JMJD2A Tudor inh: 10µM*; G9a block: 8.9µM*; L3MBTL1 inh: 1%; HP1b binding inh: inconclusive; PI5P4Ka inh: 7

How did Cc1ccc(O)c(CO)n1 do in these assays?
BAZ2B inh: 5%; JMJD2A Tudor inh: -10%; G9a block: 11%; L3MBTL1 inh: 8%; HP1b binding inh: -4%; PI5P4Ka inh: 2

What do the screens show for `CN(C)c1ccc(NC(=O)c2sc(SCC(=O)Nc3nccs3)nc2N)cc1`?
BAZ2B inh: 40µM*; JMJD2A Tudor inh: inconclusive; G9a block: inconclusive; HP1b binding inh: inconclusive; PI5P4Ka inh: -26

How did Cc1nonc1-c1ccc2c(c1)OCO2 do in these assays?
BAZ2B inh: 1%; JMJD2A Tudor inh: -1%; G9a block: 54%; L3MBTL1 inh: 3%; HP1b binding inh: 43%; PI5P4Ka inh: 4

How did COc1ccc(-c2nc3sc(CCNC(=O)c4cc(OC)c(OC)c(OC)c4)c(C)n3n2)cc1 do in these assays?
BAZ2B inh: -2%; JMJD2A Tudor inh: -15%; G9a block: 2%[59 µM]; HP1b binding inh: 19%

What do the screens show for `CCOc1cc(/C=C2/NC(=O)N(Cc3ccccc3F)C2=O)ccc1O`?
BAZ2B inh: 8%; JMJD2A Tudor inh: -2%; G9a block: -1%[59 µM]; L3MBTL1 inh: -26%; HP1b binding inh: 21%; PI5P4Ka inh: 1

How did CC(C)ON([C@@H](C(=O)NO)C(C)C)S(=O)(=O)c1ccc(-c2ccccc2)cc1 do in these assays?
G9a block: 0%[59 µM]

What do the screens show for `Cc1ccc(-c2nc3c4cnn(-c5cc(Cl)ccc5Cl)c4ncn3n2)cc1`?
BAZ2B inh: -2%; JMJD2A Tudor inh: -14%; G9a block: -40%[59 µM]; HP1b binding inh: 28%

What do the screens show for `C#CCOCCOCCOCCNc1nc(N2CCN(C(=O)Cn3cc(CC(C)O)nn3)CC2)nc(N2CCN(C(=O)[C@H]([C@@H](C)CC)n3cc(CCCN=C(N)N)nn3)CC2)n1` (stereo not given in full)?
BAZ2B inh: inconclusive; JMJD2A Tudor inh: -8%; G9a block: 50µM*; L3MBTL1 inh: -1%; HP1b binding inh: 31%; PI5P4Ka inh: -3
